# “And” between values parts separate entries of the source, which are not always exact repeats. Identical values can stand only once. Records with an inconclusive call do not appear. The source made the active and inactive calls. Unless noted, calls come from the whole dose curve; as a rule, active = well fitted curve in the direction sought with a large enough effect; inconclusive = small, poorly fitted or top-dose-only effect, or another doubt; inactive = no such curve, though single readings can be large; an effect the other way counts as inactive or inconclusive.
# Tests used:
# [1] = molecular target: Cytochrome P450 2C9 (Homo sapiens) (UniProt P11712); assay: Cytochrome P450 family 2 subfamily C member 9 (CYP2C9) small molecule antagonists: luciferase biochemical (cell-free) qHTS assay (AID 1645842; active = well fitted curve in the direction sought with a large enough effect in the repeat runs; an effect the other way counts as inactive or inconclusive; note: nearly all actives have a fitted effect of over 55% in size)
# Summary of the method: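 Luminescence, after 20 min with luciferin detection reagent, reflected CYP2C9 turnover during a 1 h NADPH-driven reaction at 37C. Enzyme-substrate mix contained 0.4% bovine serum albumin and was preincubated with compound 10 min at room temperature.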
# [2] = Primary qHTS for inhibitors of nuclear receptor binding SET domain protein 2 (NSD2) in an isogenic RCH-ACV NSD2 p.E1099K mutant (9B) (AID 1645876); note: nearly all actives have a fitted effect of over 70% in size
# [3] = Primary qHTS for inhibitors of nuclear receptor binding SET domain protein 2 (NSD2) in an RCH-ACV wild type WT cells (2C) (AID 1645877); note: nearly all actives have a fitted effect of over 70% in size
# Potency is the fitted concentration of half-maximal effect.
# Chain of Cytochrome P450 2C9 (Homo sapiens) (P11712 whole entry, looked up): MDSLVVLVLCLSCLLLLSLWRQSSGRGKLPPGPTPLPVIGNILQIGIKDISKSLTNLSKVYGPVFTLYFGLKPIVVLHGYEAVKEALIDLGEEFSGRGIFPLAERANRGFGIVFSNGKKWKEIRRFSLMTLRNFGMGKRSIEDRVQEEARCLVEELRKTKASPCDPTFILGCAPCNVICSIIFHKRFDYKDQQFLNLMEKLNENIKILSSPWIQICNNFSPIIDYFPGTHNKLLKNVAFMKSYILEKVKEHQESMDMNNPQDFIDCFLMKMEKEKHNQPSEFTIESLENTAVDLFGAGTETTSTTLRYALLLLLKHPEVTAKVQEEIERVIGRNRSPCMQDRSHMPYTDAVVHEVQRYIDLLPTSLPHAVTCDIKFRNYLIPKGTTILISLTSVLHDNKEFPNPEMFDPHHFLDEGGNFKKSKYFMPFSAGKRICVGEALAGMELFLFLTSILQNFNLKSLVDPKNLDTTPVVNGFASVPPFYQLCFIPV
SMILES,Potency [1],Potency [2],Potency [3]
COc1ccc(-c2ccc3c(N4CCOCC4C)nc(N4CCOCC4C)nc3n2)cc1CO (stereo unspecified),4.77 µM (active),0.0325 µM (active),0.0515 µM (active)
Clc1ccc(Nc2nc3ccccc3c3nc(C4CCCCC4)[nH]c23)cc1Cl,6.01 µM (active),16.3 µM (active),16.3 µM (active)
CC#CC(=O)Nc1ccc2ncnc(Nc3cccc(Br)c3)c2c1,inactive,1.29 µM (active) and 1.3 µM (active),1.03 µM (active) and 1.16 µM (active)
CCC(C)CNCC(=O)N1CCc2sccc2C1COc1cccc(C)c1 (stereo unspecified),13.5 µM (active),16.3 µM (active),20.5 µM (active)
O=C(NCc1nc2ccccc2c(=O)n1-c1ccc(F)cc1)Nc1ccc(Cl)c(C(F)(F)F)c1,10.7 µM (active),25.8 µM (active),23 µM (active)
COc1cc(OC)c2c(=O)[nH]c(-c3cc(C)c(OCCO)c(C)c3)nc2c1,12 µM (active) and 10.7 µM (active),12.9 µM (active) and 14.8 µM (active),10.3 µM (active) and 11.8 µM (active)
O=C(NC1CCN(CCCCC2(C(=O)NCC(F)(F)F)c3ccccc3-c3ccccc32)CC1)c1ccccc1-c1ccc(C(F)(F)F)cc1,15.1 µM (active),2.9 µM (active),2.9 µM (active)
O=C1c2ccc(Nc3ccc(F)cc3F)cc2CCc2ccc(OCC(O)CO)cc21 (stereo unspecified),6.01 µM (active),16.3 µM (active),18.3 µM (active)
CCNC(=O)Nc1ccc(-c2nc3c(c(N4CCOCC4C)n2)CCN(C2COC2)C3)cc1 (stereo unspecified),16.9 µM (active),0.325 µM (active),0.459 µM (active)
CCc1ccccc1OC[C@@H](O)CN[C@H]1CCCc2ccccc21,inactive,16.3 µM (active),10.3 µM (active)
COc1cc(CN(CCN)C(=O)c2cccs2)ccc1OCc1ccccc1,10.7 µM (active),18.3 µM (active),20.5 µM (active)
CC(=O)c1ccc2c(c1)[C@H](NC(=O)c1ccc(F)c(Cl)c1)[C@H](O)C(C)(C)O2,2.68 µM (active),inactive,inactive
COc1ccc(C(=O)Nc2c(Cl)cncc2Cl)cc1OC1CCCC1,6.74 µM (active),inactive,inactive
Fc1ccc(-n2cc(CCCCN3CCC4(CC3)OCc3ccccc34)c3ccccc32)cc1,2.39 µM (active),7.28 µM (active),6.49 µM (active)
CCCC(CCC)C(=O)Nc1ccn([C@@H]2O[C@H](CO)[C@@H](O)C2(F)F)c(=O)n1,8.49 µM (active),1.48 µM (active),0.934 µM (active)
COc1ccccc1N1CCN(CC(C(=O)NC(C)(C)C)c2ccccc2)CC1 (stereo unspecified),12 µM (active),inactive,inactive

SMILES,Potency [1],Potency [2],Potency [3]
CCN1C(C)(C)CC(Oc2ccc(C(=O)Nc3ccc(NC(=O)Nc4cc(C(C)(C)C)on4)cc3)nc2)CC1(C)C,inactive,4.11 µM (active),6.51 µM (active)
CC(C)CCNC(=O)c1ccc2c(c1)nc(Nc1n[nH]c3ccc(-c4ccccc4OC(F)(F)F)cc13)n2C1CCC(O)CC1 (stereo unspecified),9.52 µM (active),10.3 µM (active),14.5 µM (active)
O=C1C(Cc2ccc(O)cc2)N2C(=O)CCN(C(=O)NCc3ccccc3)C2CN1Cc1cccc2ccccc12 (stereo unspecified),10.7 µM (active),3.65 µM (active),5.15 µM (active)
COc1ccc(Oc2c(Cl)cnn(-c3cc(C)cc(C)c3)c2=O)cc1,12 µM (active),11.5 µM (active),4.09 µM (active)
CC(C)c1noc(C2CCN(c3ncnc(Nc4ccc(S(C)(=O)=O)cc4F)c3[N+](=O)[O-])CC2)n1,inactive,inactive,inactive
N#CC(CCCN1CCN(/N=C/c2cccnc2)CC1)(c1ccccc1)c1ccccc1,7.56 µM (active),inactive,inactive
COc1cc(F)c(C(C)C)cc1-c1ccc(C(F)(F)F)cc1CN1C(=O)OC(c2cc(C(F)(F)F)cc(C(F)(F)F)c2)C1C (stereo unspecified),inactive,inactive,inactive
CCOc1nc(NC(=O)Cc2cc(OC)ccc2OC)cc(N)c1C#N,0.301 µM (active),inactive,inactive
CC(=O)N1CCN(CCOc2ccc(C3CCN(C4=Nn5c(nnc5C(F)(F)F)CC4)CC3)cc2)CC1,12 µM (active),5.15 µM (active),6.49 µM (active)
Cc1ccc(F)cc1S(=O)(=O)N[C@@H]1CCN(Cc2ccc(OC(C)C)cc2)C1,6.01 µM (active),16.3 µM (active),18.3 µM (active)
COc1ccc2c(NC(=O)Nc3cccc(C(F)(F)F)n3)ccnc2c1,3.01 µM (active),4.09 µM (active),3.25 µM (active)
O=C(Nc1ccc(CN2CCOCC2)cc1)c1ccc(-c2cccc(Cl)c2)o1,19 µM (active),16.3 µM (active),11.5 µM (active)
Nc1nc2c(c(N3CC[C@@H](N)C3)n1)CCCc1ccccc1-2,inactive,20.5 µM (active),18.3 µM (active)
Cc1noc(C)c1-c1cc(O)cc(C(O)c2ccccc2)c1 (stereo unspecified),0.849 µM (active),0.916 µM (active),1.03 µM (active)
C[C@H]1[C@H](/C=C/c2ccc(-c3ccccc3C#N)cn2)[C@@H]2[C@@H](C)OC(=O)[C@@H]2C[C@@H]1C,inactive,14.5 µM (active),10.3 µM (active)
O=C(NCCO)c1cccc(-c2cc(Nc3ccc(OC(F)(F)F)cc3)ncn2)c1,21.3 µM (active),18.3 µM (active),18.3 µM (active)
